Consider 5 compounds from PubChem BioAssay (EPA / NIEHS).

“And” between values parts separate entries of the source, which are not always exact repeats. Equal entries are not always repeated. Some structures have more than one record in an assay (separate samples or runs), and their calls can disagree. The source made the active and inactive calls. How the source made its calls: active means hit-call score of the fitted dose curve at least 0.9, where 1 is the maximum; inactive means score below 0.9.

Read-out in test [1]: Macrophage colony-stimulating factor (MCSF), CSF1 (gene 1435)
Nature of the test: BSK_hDFCGF_MCSF: BioMAP Diversity Plus: hDFCGF Assay for Macrophage colony-stimulating factor (MCSF) Biomarker Activity (AID 2283060). The conditions noted are these: primary human foreskin fibroblasts; actives raise or lower the signal. In outline: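 fibroblasts (human foreskin, primary), 24 h post-dose; M-CSF by ELISA; bidirectional fit, DMSO = baseline.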

A short description of test [2]: BSK_hDFCGF_SRB: Viability Assessment in the BioMAP Diversity Plus: hDFCGF Assay (AID 2283061).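 Further: cells exposed to compound for 24 h before the read.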 The conditions noted are these: primary human foreskin fibroblasts. In outline:
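SRB-based viability read on primary human skin fibroblasts at 24 h: TCA fixation, 0.1% dye, 560 nm. Gain or loss of signal is fitted against the DMSO negative control.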

Read-out in test [3]: TIMP metallopeptidase inhibitor 1 (TIMP1), TIMP1 (gene 7076)
In words: BSK_hDFCGF_TIMP1: BioMAP Diversity Plus: hDFCGF Assay for TIMP metallopeptidase inhibitor 1 (TIMP1) Biomarker Activity (AID 2283062). The conditions noted are these: primary human foreskin fibroblasts; actives raise or lower the signal. In a few lines:
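Bidirectional curve fitting against DMSO baseline yielded this endpoint, based on ELISA detection of TIMP-1 in primary human foreskin fibroblasts exposed to compound for 24 h.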

Read-out in test [4]: Monokine induced gamma interferon (MIG), CXCL9 (gene 4283)
In words: BSK_hDFCGF_MIG: BioMAP Diversity Plus: hDFCGF Assay for Monokine induced gamma interferon (MIG) Biomarker Activity (AID 2283063). The conditions noted are these: primary human foreskin fibroblasts; actives raise or lower the signal. In outline: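 Endpoint derived by bidirectional fitting relative to DMSO; MIG quantified via ELISA in primary human foreskin fibroblasts harvested 24 h after dosing.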

Read-out in test [5]: Matrix Metallopeptidase 1 (MMP1), MMP1 (gene 4312)
Nature of the test: BSK_hDFCGF_MMP1: BioMAP Diversity Plus: hDFCGF Assay for Matrix Metallopeptidase 1 (MMP1) Biomarker Activity (AID 2283064). The conditions noted are these: primary human foreskin fibroblasts; actives raise or lower the signal. In outline: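 MMP1 levels quantified by ELISA 24 h after dosing human dermal fibroblast cultures, with parallel SRB total-protein staining for overt cytotoxicity. Data fitted in both directions against DMSO baseline.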

Read-out in test [6]: Vascular cell adhesion molecule 1 (VCAM1), VCAM1 (gene 7412)
Nature of the test: BSK_hDFCGF_VCAM1: BioMAP Diversity Plus: hDFCGF Assay for Vascular cell adhesion molecule 1 (VCAM1) Biomarker Activity (AID 2283065).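 On AC50: VCAM-1 protein level quantified by ELISA after 24 h chemical exposure.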 The conditions noted are these: primary human foreskin fibroblasts; actives raise or lower the signal. In a few lines: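 Measured after 24 h chemical treatment of primary human skin fibroblasts, VCAM-1 was detected by ELISA and concentration-response analysed in both directions versus DMSO vehicle.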

Read-out in test [7]: Plasminogen activator inhibitor-1 (PAI1), SERPINE1 (gene 5054)
In words: BSK_hDFCGF_PAI1: BioMAP Diversity Plus: hDFCGF Assay for Plasminogen activator inhibitor-1 (PAI1) Biomarker Activity (AID 2283066). The conditions noted are these: primary human foreskin fibroblasts; actives raise or lower the signal. In a few lines: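 PAI-1 levels in human dermal foreskin fibroblasts were quantified by ELISA 24 h after dosing, with gain or loss analysed against DMSO. Overt cytotoxicity was checked by sulforhodamine B total-protein staining in parallel cultures.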

Read-out in test [8]: Intercellular Adhesion Molecule 1 (ICAM1), ICAM1 (gene 3383)
Nature of the test: BSK_KF3CT_ICAM1: BioMAP Diversity Plus: KF3CT Assay for Intercellular Adhesion Molecule 1 (ICAM1) Biomarker Activity (AID 2283067). The conditions noted are these: primary human keratinocytes with fibroblasts; actives raise or lower the signal. In outline:
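Bidirectional curve fitting against a DMSO baseline was applied to ICAM-1 ELISA signal from primary human skin co-cultures harvested 24 h after treatment, with SRB staining of parallel wells for overt cytotoxicity.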

Read-out in test [9]: Interferon-gamma inducible Protein 10 (IP10), CXCL10 (gene 3627)
In words: BSK_KF3CT_IP10: BioMAP Diversity Plus: KF3CT Assay for Interferon-gamma inducible Protein 10 (IP10) Biomarker Activity (AID 2283068). The conditions noted are these: primary human keratinocytes with fibroblasts; actives raise or lower the signal. In outline:
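ELISA read-out of IP-10 after 24 h chemical dosing of human skin primary co-culture (keratinocytes, foreskin fibroblasts). Gain or loss of signal relative to DMSO, bidirectional curve fit.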

Test [10] in a line: BSK_KF3CT_SRB: Viability Assessment in the BioMAP Diversity Plus: KF3CT Assay (AID 2283069).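 Further: read 24 h after compound addition.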 The conditions noted are these: primary human keratinocytes with fibroblasts. In outline: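 Cytotoxicity was gauged by SRB staining (0.1% SRB, 10% TCA fixation, 560 nm) of parallel cultures at 24 h. The cells were primary human skin keratinocytes co-cultured with fibroblasts, and activity was fitted in both directions against DMSO.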

Read-out in test [11]: Interleukin-1 alpha (IL1a), IL1A (gene 3552)
In words: BSK_KF3CT_IL1a: BioMAP Diversity Plus: KF3CT Assay for Interleukin-1 alpha (IL1a) Biomarker Activity (AID 2283070). The conditions noted are these: primary human keratinocytes with fibroblasts; actives raise or lower the signal. In outline: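 IL-1a was detected by ELISA 24 h after chemical treatment of a co-culture of human skin keratinocytes and foreskin fibroblasts. Gain or loss of signal was fitted against the DMSO baseline.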

Read-out in test [12]: TIMP metallopeptidase inhibitor 2 (TIMP2), TIMP2 (gene 7077)
In words: BSK_KF3CT_TIMP2: BioMAP Diversity Plus: KF3CT Assay for TIMP metallopeptidase inhibitor 2 (TIMP2) Biomarker Activity (AID 2283071). The conditions noted are these: primary human keratinocytes with fibroblasts; actives raise or lower the signal. In a few lines: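 TIMP-2 measured by ELISA at 24 h in human keratinocyte/fibroblast primary co-cultures exposed to chemicals. Both increases and decreases were fitted against DMSO. Parallel cultures were stained with SRB for total protein as an overt-cytotoxicity check.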

Read-out in test [13]: Transforming growth factor beta 1 (TGFb1), TGFB1 (gene 7040)
In words: BSK_KF3CT_TGFb1: BioMAP Diversity Plus: KF3CT Assay for Transforming growth factor beta 1 (TGFb1) Biomarker Activity (AID 2283072). The conditions noted are these: primary human keratinocytes with fibroblasts; actives raise or lower the signal. In outline: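 ELISA quantifies TGF-b1 at 24 h post-dose in a primary human skin co-culture of keratinocytes and fibroblasts, with gain or loss judged against DMSO. Parallel SRB total-protein staining flags overt cytotoxicity.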

Read-out in test [14]: C-C motif chemokine 2 (Homo sapiens) (UniProt P13500)
Nature of the test: BSK_KF3CT_MCP1: BioMAP Diversity Plus: KF3CT Assay for Monocyte Chemoattractant Protein 1 (MCP1/CCL2) Biomarker Activity (AID 2283073). The conditions noted are these: primary human keratinocytes with fibroblasts; actives raise or lower the signal. In a few lines: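 Biomarker MCP-1 is measured by ELISA in primary human keratinocytes co-cultured with foreskin fibroblasts, 24 h after chemical treatment; DMSO serves as the negative control and activity baseline.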

Read-out in test [15]: Matrix Metallopeptidase 9 (MMP9), MMP9 (gene 4318)
Nature of the test: BSK_KF3CT_MMP9: BioMAP Diversity Plus: KF3CT Assay for Matrix Metallopeptidase 9 (MMP9) Biomarker Activity (AID 2283074).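 On AC50: MMP9 protein level quantified by ELISA in the co-culture.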 The conditions noted are these: primary human keratinocytes with fibroblasts; actives raise or lower the signal. In outline:
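MMP-9 quantified by ELISA after 24 h chemical treatment of primary human skin keratinocyte/fibroblast co-cultures; gain or loss fitted against DMSO, with parallel SRB staining (0.1% SRB, 560 nm) for overt cytotoxicity.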

Read-out in test [16]: urokinase plasminogen activator (uPA), PLAU (gene 5328)
In words: BSK_KF3CT_uPA: BioMAP Diversity Plus: KF3CT Assay for urokinase plasminogen activator (uPA) Biomarker Activity (AID 2283075). The conditions noted are these: primary human keratinocytes with fibroblasts; actives raise or lower the signal. In a few lines: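 ELISA read-out of uPA 24 h after dosing human skin keratinocytes co-cultured with foreskin fibroblasts. Signal change fitted both ways relative to DMSO; sulforhodamine B on parallel cultures marks overt cytotoxicity.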

Read-out in a further test: CD40, CD40 (gene 958)
In words: BSK_LPS_CD40: BioMAP Diversity Plus: LPS Assay for CD40 Biomarker Activity (AID 2283076). The conditions noted are these: primary human HUVEC with PBMC; actives raise or lower the signal. In outline:
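Using a multiplexed primary human co-culture (umbilical vein endothelium plus PBMC), CD40 was read by ELISA 24 h after dosing, with cytotoxicity tracked by sulforhodamine B staining of parallel cultures and activity fitted bidirectionally versus DMSO.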

Read-out in test [17]: E-selectin (Homo sapiens) (UniProt P16581)
Nature of the test: BSK_LPS_Eselectin: BioMAP Diversity Plus: LPS Assay for Eselectin Biomarker Activity (AID 2283077). The conditions noted are these: primary human HUVEC with PBMC; actives raise or lower the signal. In outline: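 Dose chemical onto LPS-driven HUVEC/PBMC co-culture; after 24 h, run ELISA for E-selectin; fit up- and down-going responses relative to DMSO control.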

Read-out in test [18]: Interleukin-8 (IL8), CXCL8 (gene 3576)
In words: BSK_LPS_IL8: BioMAP Diversity Plus: LPS Assay for Interleukin-8 (IL8) Biomarker Activity (AID 2283078). The conditions noted are these: primary human HUVEC with PBMC; actives raise or lower the signal. In a few lines: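 In this LPS system, chemical-treated human umbilical vein endothelium/PBMC co-cultures were harvested at 24 h for IL-8 ELISA.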

Test [19] can be described thus: BSK_LPS_SRB: Viability Assessment in the BioMAP Diversity Plus: LPS Assay (AID 2283079).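 Further: total protein by sulforhodamine B absorbance as a cytotoxicity measure; measured one day after compound addition; fitted in both directions against DMSO so loss or gain of signal counts.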 The conditions noted are these: primary human HUVEC with PBMC. In a few lines: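 Cytotoxicity endpoint in human endothelial–PBMC co-culture: 24 h exposure, then SRB (0.1%) staining, 560 nm read.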

E-selectin (Homo sapiens), sequence (P16581 whole entry, looked up): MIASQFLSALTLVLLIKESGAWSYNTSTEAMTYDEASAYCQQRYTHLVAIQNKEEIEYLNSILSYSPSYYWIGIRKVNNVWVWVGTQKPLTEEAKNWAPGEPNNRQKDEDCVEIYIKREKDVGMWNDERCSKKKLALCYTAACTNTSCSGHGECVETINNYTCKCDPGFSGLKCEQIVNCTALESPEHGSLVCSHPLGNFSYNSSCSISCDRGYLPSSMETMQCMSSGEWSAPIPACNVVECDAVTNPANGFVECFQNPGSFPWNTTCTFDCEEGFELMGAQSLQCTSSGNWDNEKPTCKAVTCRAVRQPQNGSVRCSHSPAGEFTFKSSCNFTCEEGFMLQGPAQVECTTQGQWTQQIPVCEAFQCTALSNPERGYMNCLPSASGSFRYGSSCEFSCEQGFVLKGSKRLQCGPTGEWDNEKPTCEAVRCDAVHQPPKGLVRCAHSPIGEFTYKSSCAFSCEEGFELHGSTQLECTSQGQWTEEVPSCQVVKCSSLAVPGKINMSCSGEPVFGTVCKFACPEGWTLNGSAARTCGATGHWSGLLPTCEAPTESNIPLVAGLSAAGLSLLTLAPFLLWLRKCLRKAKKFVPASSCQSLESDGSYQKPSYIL

With `C#C[C@]1(O)CC[C@H]2[C@@H]3CCc4cc(OC)ccc4[C@H]3CC[C@@]21C`, the outcome in test [1], in test [2], in test [3], in test [4], in [5] and in test [6] was inactive. Besides, the result in [8], in test [9], in test [10], in test [14], in [17] and in [18] was inactive. For the same compound, the result in [19] was inactive. The concentration at half-maximal activity (AC50) (in general, the concentration giving half of the maximal activity seen) was 0.016 µM (active) in test [7]; 3.97 µM (active) in test [11]; 5.41 µM (active) in test [12]; 2.14 µM (active) in test [13]; 7.71 µM (active) in test [15]; 9.89 µM (active) in [16]. Also, the AC50 with CD40, CD40 (gene 958) is 20 µM (active).

As to `O=C(O)C(F)(F)C(F)(F)C(F)(F)C(F)(F)C(F)(F)C(F)(F)C(F)(F)C(F)(F)C(F)(F)C(F)(F)C(F)(F)C(F)(F)F`, the AC50 is 6.46 µM (active) in test [1]; 6.27 µM (active) in [2]; 1.6 µM (active) in [5]; 4.75 µM (active) and 1.14 µM (active) in test [6]; 22.5 µM (active) in test [9]; 4.28 µM (active) and 3.91 µM (active) in test [11]. In addition, the outcome in test [1], in [2], in [3], in [5], in test [7] and in test [8] was inactive. Also, the outcome was “inactive” in test [9]; “inactive” in test [10]; “inactive” in test [12]; “inactive” in test [14]; “inactive” in [15]; “inactive” with CD40, CD40 (gene 958). Moreover, the result in test [17], in test [18] and in test [19] was inactive.

For the compound `CO[Si](OC)(c1ccccc1)c1ccccc1`, the AC50 in test [1] was 32.5 µM (active); in test [2] it was 36 µM (active); in test [10], 32.6 µM (active); in [12] it was 30.9 µM (active); in test [13], 30.1 µM (active); in [14], 31.6 µM (active). Moreover, the half-maximal activity concentration (AC50) is 31.3 µM (active) in test [15] and 28.9 µM (active) in [16]. The outcome in test [3], in test [4], in test [5], in test [6], in test [7] and in [8] was inactive. In addition, the outcome in [9] is “inactive”; in test [11] it was “inactive”; with CD40, CD40 (gene 958), “inactive”; in test [17], “inactive”; in test [18], “inactive”; in test [19], “inactive”.

`CCc1c(Br)c(Br)c(Br)c(Br)c1Br`: the result in test [1], in test [2], in test [3], in [4], in test [5] and in test [6] was inactive. In addition, the outcome in [7], in [8], in test [9], in test [10], in [11] and in test [12] was inactive. In addition, the outcome was “inactive” in test [13]; “inactive” in test [14]; “inactive” in [15]; “inactive” in test [16]; “inactive” with CD40, CD40 (gene 958); “inactive” in [17]. Moreover, the outcome in [18] and in test [19] was inactive.

On to `O=C(O)C(F)(F)C(F)(F)C(F)(F)C(F)(F)C(F)(F)C(F)(F)C(F)(F)C(F)(F)C(F)(F)C(F)(F)C(F)(F)C(F)(F)C(F)(F)F`, for which the result in [1], in test [2], in test [3], in test [4], in [5] and in test [6] was inactive. Further, the result in test [7], in [9], in [10], in test [11], in test [12] and in test [14] was inactive. In addition, the outcome is “inactive” in [15]; “inactive” in [16]; “inactive” with CD40, CD40 (gene 958); “inactive” in test [17]; “inactive” in [18]; “inactive” in [19]. Moreover, the half-maximal activity concentration (AC50) in [18] was 2.24 µM (active).
